Compound activity deposited in PubChem by National Center for Advancing Translational Sciences (NCATS).
PLK1 PBD block – PLK1 (human) polo-box domain binding inhibition; P53350; Plk1 PBD binding of FITC phosphopeptide, fluorescence polarization; Potency, µM, hits mostly inhibitors; hit rate 2.8% among 360,000; AID 720504; further: series mostly up to about 57 µM; nearly all actives have a fitted effect of over 65% in size
G9a inh – inhibitors of human histone lysine methyltransferase G9a | hit rate 8.8% among 350,000 | Potency, µM (titrated, usually from 102 µM), hits mostly inhibitors | G9a H3K9 monomethylation, AlphaScreen, 2 h | Q96KQ7 | AID 504332; further: nearly all actives have a fitted effect of over 75% in size
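AlphaScreen detection with an anti-monomethyl H3K9 antibody quantified product after a 2 h room-temperature reaction containing 500 nM biotinylated H3K9 peptide, 20 µM SAM and 20 nM enzyme, which had been preincubated 15 min with compound.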
VDR inhibitor – vitamin D3 receptor (human) inhibition; hit rate 0.93% among 400,000; VDR-SRC2-3 peptide fluorescence polarization, 2 h; AID 504847; Potency, µM, usual class: inhibitors
Target sequence (P11473 whole entry, looked up): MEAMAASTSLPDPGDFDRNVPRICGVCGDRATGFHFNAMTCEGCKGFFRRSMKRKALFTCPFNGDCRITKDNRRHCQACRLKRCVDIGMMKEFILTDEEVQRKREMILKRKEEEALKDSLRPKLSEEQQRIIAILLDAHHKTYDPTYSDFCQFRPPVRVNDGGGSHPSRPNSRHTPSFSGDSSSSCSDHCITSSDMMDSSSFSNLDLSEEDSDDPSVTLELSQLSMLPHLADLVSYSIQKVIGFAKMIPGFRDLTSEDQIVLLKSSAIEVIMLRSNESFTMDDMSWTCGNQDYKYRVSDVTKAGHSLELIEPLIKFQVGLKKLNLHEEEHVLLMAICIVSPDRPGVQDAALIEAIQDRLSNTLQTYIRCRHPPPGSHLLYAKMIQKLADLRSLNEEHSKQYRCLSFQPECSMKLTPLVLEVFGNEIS
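Fluorescence polarization assay measuring small-molecule disruption of VDR binding to the coregulator peptide SRC2-3. Compounds were pin-transferred (23 nl) into the reagent mix and incubated 2 h at room temperature before reading.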
JMJD2A Tudor – blocks the human JMJD2A Tudor domain; AlphaScreen JMJD2A-Tudor / H3K4me3 peptide binding; O75164; hit rate 4.4% among 390,000; Potency, µM (doses to about 114 µM), most hits filed as inhibitors; further: nearly all actives have a fitted effect of over 50% in size
BAZ2B inh – inhibitors of human BAZ2B bromodomain; AID 504333; Potency, µM (titrated, usually from 114 µM), usual class: inhibitors; AlphaScreen BAZ2B-H3K14Ac peptide displacement; hit rate 4.4% among 360,000; further: nearly all actives have a fitted effect of over 60% in size
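AlphaScreen displacement: compounds (up to 110uM) incubated 30 min at room temperature with a preformed 50 nM BAZ2B/50 nM biotinylated H3K14Ac peptide complex in PBS pH 7.4 with Tween-20. Donor and acceptor beads at 10 ug/mL final added, 20 min light-protected before reading.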
HP1b chromo inh – HP1-beta chromodomain-methylated histone interaction inhibition; Potency, µM (highest dose often 114 µM), usual class: inhibitors; AlphaScreen HP1-beta / biotin-H3K9me3 peptide binding; AID 540317; hit rate 0.56% among 390,000; P83916; further: nearly all actives have a fitted effect of over 70% in size
Target sequence (P83916 whole entry, looked up): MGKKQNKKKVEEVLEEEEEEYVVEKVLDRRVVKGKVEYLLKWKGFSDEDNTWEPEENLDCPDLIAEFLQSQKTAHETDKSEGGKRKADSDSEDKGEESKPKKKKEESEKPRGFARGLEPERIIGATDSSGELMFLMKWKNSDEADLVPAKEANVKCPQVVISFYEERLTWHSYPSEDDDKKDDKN
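AlphaScreen: HP1-beta (50 nM) preformed 30 min with biotin-H3(1-18)K9me3 peptide (50 nM) in PBS pH 7.4, 0.01% Tween-20. Compound added for 30 min at RT, then streptavidin donor/nickel chelate acceptor beads (10 ug/mL) for 30 min.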
A number is an active result; 0 = inactive; ? = inconclusive; - = not tested or not shown; [ ] = dose if it differs, or a comment. Hits are enriched below; roughly 11% of the tested compounds scored in any of these assays. The call rests on the fitted dose curve; in most records, active means well fitted curve in the direction sought with a large enough effect; inconclusive means small, poorly fitted or top-dose-only effect, or another doubt; inactive means no such curve, though single readings can be large; an effect the other way counts as inactive or inconclusive.

SMILES	PLK1 PBD block	G9a inh	VDR inhibitor	JMJD2A Tudor	BAZ2B inh	HP1b chromo inh
CC1(C)C(C=C(Cl)Cl)C1C(=O)N1CCN(c2ccccc2)CC1 (stereo not given)	0	0[12.7 µM]	0	0	0	0
COc1cccc2oc3cc(C#Cc4ccccn4)ccc3c(=O)c12	0	-	0	22.4µM	39.8µM	0
COc1ccc(/C=C/C(=O)Nc2nc3n(n2)C(c2ccccc2)C=C(c2ccc(Cl)cc2)N3)cc1 (stereo not given)	-	0	0	0	0	0
CC(C)[C@H](N)c1nnc(SCc2ccc(Cl)cc2)o1	0	-	0	14µM	0	0
CCN1CCN(C(=S)c2ccc(Cl)c(Cl)c2)CC1	11µM	2.5µM	?	0	0	0
O=C(CSc1nnc2sc3ccccc3n12)c1ccco1	?	10µM	0	0	0	0
CC1(C(=O)NS(=O)(=O)c2ccc(Cl)cc2)CCN1C(=O)Cc1cccs1 (stereo not given)	0	-	-	-	-	-
CCCCNC(=O)NNc1nc(Cl)cc(C)c1C#N	0	31.6µM	0	0	0	0
CC(=O)/C(=N/Nc1ccc(C)cc1)Sc1nnc(CCc2ccccc2)n1-c1ccccc1	0	?	0	?	0	0
COc1cc(OC)cc(-c2nnc(SCc3ccc(C(=O)O)cc3)o2)c1	18.9µM	39.8µM	?	0	0	0
COC(=O)c1ccc(N=Nc2c(C)[nH]n(-c3ccccc3)c2=O)cc1	0	8.9µM	0	?	?	?
CCOC(=O)c1c(NC(=O)C(C)Sc2cccc[n+]2[O-])sc2c1CCN(Cc1ccccc1)C2 (stereo not given)	0	8.91µM	0	?	0	0
COCc1nnc(NC(=O)CSCc2ccccc2)s1	21µM	0[0.0925 µM]	0	0	?	0
O=C(Nc1ccc(N2CCCC2)cc1)c1cc2ccccc2o1	0	-	0	?	25.1µM	0
CCOC(=O)c1c(NC(=O)CSc2nncs2)sc(C)c1C	0	10µM	0	0	?	0
Cc1cccc(NC(=O)CN(C)C(=O)C2CCCC2)c1C	0	0[12.7 µM]	0	0	0	0
O=C(NCc1cccc(F)c1)c1ccc(N2C(=O)Cn3c(cc4sccc43)C2=O)cc1	?	0	0	79µM	0	0
COc1ccc(N2CCN(C(=O)C(C)n3nc(C)c4sc5ccccc5c4c3=O)CC2)cc1 (stereo not given)	-	?	0	0	0	0
CC(=O)C1=C(O)C(=O)N(Cc2ccccc2)C1c1ccc(Br)cc1 (stereo not given)	0	0[2.33 µM]	0	0	0	0
COc1ccc(N2CCN(C(=O)c3ccccc3F)CC2)c([N+](=O)[O-])c1	8.4µM	50µM	?	0[11.4 µM]	?	?
COc1cccc(/C=N/NC(=O)c2oc3nc(-c4ccccc4)cc(-c4ccco4)c3c2N)c1	0	32µM	0	0	0	0
CCC(c1nnc(SCC(=O)Nc2cc(C)on2)o1)N(C)C (stereo not given)	?	?	0	?	?	0
CC(C)c1ccc(Nc2nnns2)cc1	27µM	10µM	79µM	?	0	?
CCOc1ccc(NC(=S)NC(=O)c2c(Br)cnn2C)c([N+](=O)[O-])c1	0	28.2µM	0	?	?	?
O=C(Nc1nc2ccc(F)cc2s1)c1nc(S(=O)(=O)Cc2ccccc2F)ncc1Cl	-	0	?	0	0	0
SMILES	PLK1 PBD block	G9a inh	VDR inhibitor	JMJD2A Tudor	BAZ2B inh	HP1b chromo inh
COc1ccc(C(=O)N2CCC(C(=O)N3CCN(Cc4ccccc4)CC3)CC2)cc1	0	0	0	0	0	0
CCOC(=O)c1nnsc1-c1ccc(-c2snnc2C(=O)OCC)cc1	0	0	0	0	0	0
CN(Cc1ccccc1N1CCCC1)C(=O)c1cc2ccccc2o1	0	-	0	39.8µM	-	?
COc1ccc(C2C(C#N)=C(N)SC(N)=C2C#N)cc1OC	0	?	0	56µM	0	0
CCCCNC1=CC(=O)C(NCCCC)=CC1=O	0	-	?	40µM	-	18µM
COC(=O)[C@]12CCCCC=C1N(CCc1ccc(OC)c(OC)c1)C(=O)[C@H](CC(=O)NCc1ccc(C)o1)C2	0	-	-	-	-	-
O=C(O)Cc1sc(Nc2ccccc2)nc1-c1cccs1	21.2µM	0[12.7 µM]	79.4µM	0	0	0
CCc1c(C(=O)NCCc2ccc(N3CCCCC3)cc2)[nH]c2ccc(Cl)cc12	-	28µM	0	-	-	-
O=c1[nH]c2c(oc3ccccc32)c(=O)n1Cc1ccccc1	0	0	0	0	0	0
Cc1ccc(S(=O)(=O)NNC(=O)Cc2cccn2C)cc1	0	?	0	0	?	0
Nc1ccc2nn(-c3cc([N+](=O)[O-])ccc3O)nc2c1	0	40µM	0	0	0	0
O=C(NNC(=O)c1cccc2ccccc12)c1ccccc1O	0	0	0	0	0	0
CC(C)CN(CCNC(=O)CC1Oc2ccccc2NC1=O)CC(C)C (stereo not given)	0	?	0	0	0	0
N#Cc1cccc(-c2cc(NCc3cccs3)ncn2)c1	-	-	0	-	-	-
O=C(COc1ccccc1[N+](=O)[O-])N(C1CCCCC1)C1CCS(=O)(=O)C1 (stereo not given)	0	?	0	0	0	0
CC(C)c1cc(C(=O)O)c2cnn(C(C)C)c2n1	27µM	0	?	?	0	0
CCNC(=O)C1CCCN1S(=O)(=O)c1ccc(OC)cc1 (stereo not given)	0	8.9µM	0	0	0	0
CC(=O)c1cccc(NC2c3ncccc3C(=O)N2Cc2ccco2)c1 (stereo not given)	0	50µM	0	0	0	0
Cc1c(-c2cccc(NC(=O)c3ccc(F)c(F)c3)c2)nc2ncccn12	-	0	0	0	0	0
CC(=O)Nc1ccc(-c2csc(Nc3ccccn3)n2)cc1	0	-	0	0	0	0
CO[C@H]1CN(C)C(=O)c2ccc(NC(=O)C3CCC3)cc2OC[C@H](C)N(Cc2ccccn2)C[C@@H]1C	0	-	-	-	-	-
CC(=O)N(c1cccc(C)c1)C1SC(=O)N(c2ccccc2)C1=O (stereo not given)	24µM	0	0	0	0	0
Cc1cc(C)c(NC(=O)CCCCCNC2CCCCC2)c(C)c1	27µM	0[12.7 µM]	0	?	0	0
CC(C)NC(=O)CCCn1cc([N+](=O)[O-])cn1	0	50µM	0	0	0	0
Cc1cc(Nc2ccccc2)c2c([N+](=O)[O-])c(C)cc(C)c2n1	0	22.4µM	0	25.1µM	31.6µM	39.8µM
CC1(C(=O)NCc2ccccc2)Cc2c(-c3ccc4c(c3)OCO4)ccnc2O1 (stereo not given)	0	-	-	-	-	-
Nc1ccc(-c2cc3ccccc3oc2=O)cc1	0	0	0	0	0	0
CCOC(=O)c1c(NC(=O)CC)sc2c1CCN(Cc1ccccc1)C2	0	-	0	0	0	0
CN1CCN(c2ccc(CNC(=O)C3(C)Cc4c(-c5ccccc5)ccnc4O3)cc2)CC1 (stereo not given)	0	-	-	-	-	-
